NPC1 prom act = qHTS Assay for NPC1 Promoter Activators; Huh7 NPC1 promoter luciferase reporter, 24 h; Potency, µM (series often up to 9.22 µM), for inactives: at the highest dose activation, most hits filed as activators; 2.4% of 320,000 active; AID 485313, 2010; note: % of control where 0% means no effect; nearly all actives have a fitted effect of over 60% in size
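Cells: Huh7 expressing luciferase under the NPC1 promoter, 1500/well. Seeded 2 h, compound added, incubated 24 h at 37 °C. Luciferase reagent, 10 min ambient, then luminescence.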
Rab9 prom act = qHTS Assay for Rab9 Promoter Activators | Huh7 Rab9 promoter-luciferase reporter, luminescence, 24 h | Potency, µM (doses to about 9.22 µM), for the others: at the top dose activation, negative = inhibition, hits mostly activators | 2.8% of 320,000 active; note: % of control where 0% means no effect; nearly all actives have a fitted effect of over 60% in size
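Rab9 promoter-driven luciferase in stably transfected Huh7 cells; 1500 cells/well rested 2 h, exposed to compound in DMSO for 24 h at 37 °C, 5% CO2. Luminescence read 10 min after adding luciferase reagent at ambient temperature.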
ELG1 genotox = qHTS screen for small molecules that induce genotoxicity in human embryonic kidney (HEK293T) cells expressing luciferase-tagged ELG1; HEK293T ELG1-luciferase reporter, luminescence, 16 h; Potency, µM (highest dose often 46 µM), for the others: top-dose activity change, positive = activation, most hits filed as activators; 1.3% of 330,000 active; AID 504466, 2011; note: % of control where 0% means no effect; nearly all actives have a fitted effect of over 60% in size
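DMSO vehicle served as control against compound-treated ELG1-luciferase HEK293T cells; exposure lasted 16 hr at 37 °C and 5% CO2, followed by ONE-Glo luminescence detection after 30 min.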
SMN2 splice up = qHTS Assay for Enhancers of SMN2 Splice Variant Expression; Potency, µM (series often up to 46.1 µM), inactives show at the top dose activity change, positive = activation, actives largely listed as activators; 2.8% of 210,000 active; HEK293 SMN2-luciferase splicing reporter, luminescence, 30-36 h; note: % of control where 0% means no effect; nearly all actives have a fitted effect of over 55% in size
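qHTS luciferase splicing reporter: luminescence rises when SMN2 exon 7 is included in transfected HEK293 cells. Compound exposure lasted 30-36 h at 37C, with 4.5 mM final sodium butyrate as control, followed by a ONE-Glo read.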
FLuc counter = qHTS profiling assay for firefly luciferase inhibitor/activator using purifed enzyme and Km concentrations of substrates (counterscreen for miR-21 project); purified FLuc, Km substrates, luminescence inhibition; Potency, µM (series often up to 57.5 µM), without a hit: at the top dose activity change, negative = inhibition, most hits filed as inhibitors; 6.9% of 360,000 active;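 note: plate controls were vehicle for no effect and reference inhibitor for full effect; nearly all actives have a fitted effect of over 55% in size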
Target sequence (P08659 whole entry, looked up): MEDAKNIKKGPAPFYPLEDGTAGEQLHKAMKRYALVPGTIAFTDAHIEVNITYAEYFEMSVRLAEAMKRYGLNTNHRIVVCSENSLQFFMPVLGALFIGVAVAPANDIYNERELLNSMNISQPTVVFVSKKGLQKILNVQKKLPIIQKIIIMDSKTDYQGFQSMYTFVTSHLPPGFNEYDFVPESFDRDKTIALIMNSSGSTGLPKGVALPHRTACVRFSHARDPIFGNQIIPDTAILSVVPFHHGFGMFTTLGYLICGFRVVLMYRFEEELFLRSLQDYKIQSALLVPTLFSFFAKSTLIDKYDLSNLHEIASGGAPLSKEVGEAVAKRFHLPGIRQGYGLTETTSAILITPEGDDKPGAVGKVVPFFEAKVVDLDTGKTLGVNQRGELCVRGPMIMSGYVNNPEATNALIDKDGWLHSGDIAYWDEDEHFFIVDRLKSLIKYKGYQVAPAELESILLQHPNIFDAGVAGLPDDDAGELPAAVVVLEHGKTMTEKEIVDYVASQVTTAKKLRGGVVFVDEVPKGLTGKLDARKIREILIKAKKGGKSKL
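Biochemical qHTS of compounds, final roughly 60 µM downward over six points, against 10 nM purified firefly luciferase using Km concentrations of substrates (10 uM D-luciferin, 10 uM ATP) in Tris acetate pH 7.5 buffer; luminescence output.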
Active calls of the source: *; [ ] = dose if it differs, or a comment. Most compounds without a hit are left out; they make up all but 7.5% or so of the library. Calls come from the whole dose curve; as a rule, active = well fitted curve in the direction sought with a large enough effect; inconclusive = small, poorly fitted or top-dose-only effect, or another doubt; inactive = no such curve, though single readings can be large; an effect the other way counts as inactive or inconclusive. Potency is the fitted concentration of half-maximal effect.

Results for CC(C)c1ccc(NC(=S)NNC(=O)c2cccnc2)cc1 ?
NPC1 prom act: -3.3%; Rab9 prom act: 14.5%; ELG1 genotox: 8.9%; SMN2 splice up: -16.2%; FLuc counter: 10.7µM*

Results for CC(=O)c1sc2nc(-c3cccs3)ccc2c1N ?
NPC1 prom act: 18.4%; Rab9 prom act: 3.55µM*; ELG1 genotox: 11.6µM*; SMN2 splice up: inconclusive; FLuc counter: 7.57µM*

Results for COc1ccc(-n2c(SC(C)C(=O)Nc3ncc(Cl)cc3Cl)nc3ccccc32)cc1 (configuration not stated) ?
NPC1 prom act: -7.2%; Rab9 prom act: 4.7%; ELG1 genotox: -8.0%; SMN2 splice up: inconclusive; FLuc counter: 2.5%

What do the screens show for `Brc1ccc(-c2cc3c(N4CCN(c5ccccc5)CC4)nccn3n2)cc1`?
SMN2 splice up: 2.6%; FLuc counter: -1.0%

How did COc1ccc(/C=C2\SC(N3CCCCC3)=NC2=O)cc1 do in these assays?
NPC1 prom act: inconclusive; Rab9 prom act: inconclusive; ELG1 genotox: 10.3%; FLuc counter: 10.7µM*

What do the screens show for `CC1(C)CC(=O)C2=C(C1)NC(=S)C(C#N)C21CCCCC1` (configuration not stated)?
NPC1 prom act: -0.9%; Rab9 prom act: -1.5%; ELG1 genotox: -2.5%; FLuc counter: -17.0%

Results for COc1cc(C2SCCS2)cc(Br)c1Oc1ncccc1[N+](=O)[O-] ?
NPC1 prom act: 2.6%; Rab9 prom act: -0.3%; ELG1 genotox: -5.0%; FLuc counter: 1.0%

What do the screens show for `COc1ccc(-c2cc(-c3cc(C)ccc3O)[nH]n2)cc1`?
NPC1 prom act: -22.9%; Rab9 prom act: -35.7%; ELG1 genotox: inconclusive; FLuc counter: 12µM*

How did CCc1ccc(NC(=O)c2ccccc2SC)cc1 do in these assays?
NPC1 prom act: inconclusive; Rab9 prom act: inconclusive; ELG1 genotox: inconclusive; SMN2 splice up: inconclusive; FLuc counter: 15.1µM*

How did Cc1cc(C(=O)CSc2nncn2C)c(C)n1-c1ccccc1 do in these assays?
NPC1 prom act: 2µM*; Rab9 prom act: 0.447µM*; ELG1 genotox: -3.8%; SMN2 splice up: 11.2µM*; FLuc counter: 8.49µM*

Results for CCc1ccc(NC(=O)c2ccc3c(O)c(S(=O)(=O)c4ccc(Cl)cc4)c(=O)[nH]c3c2)cc1 ?
FLuc counter: 7.57µM*

What do the screens show for `CC(C)(C)c1cc(/C=N/NC(=O)Cc2nc3ccccc3[nH]2)cc(C(C)(C)C)c1O`?
NPC1 prom act: -1.7%; Rab9 prom act: -4.0%; ELG1 genotox: -2.8%; SMN2 splice up: -12.8%; FLuc counter: -0.7%

Results for COc1c(Cl)cccc1-c1cn2ccc(C)cc2n1 ?
NPC1 prom act: 1.26µM*; Rab9 prom act: 0.562µM*; ELG1 genotox: inconclusive; FLuc counter: 0.675µM*

What do the screens show for `COc1cc(C(=S)N(C)C)ccc1O`?
NPC1 prom act: -1.8%; Rab9 prom act: -1.7%; ELG1 genotox: 0.1%; SMN2 splice up: -5.6%; FLuc counter: -12.8%

Results for Cc1cc(C)nc(SCC(=O)c2ccc(C)c(C)c2)n1 ?
NPC1 prom act: 3.9%; Rab9 prom act: 1.5%; ELG1 genotox: 11.5%; FLuc counter: -3.7%

What do the screens show for `COc1ccc(CCNC(=O)Cn2c(=O)c3cccn3c3cccnc32)c(OC)c1OC`?
NPC1 prom act: 0.1%; Rab9 prom act: 1.6%; ELG1 genotox: 9.4%; FLuc counter: 2.7%

Results for Cc1cccc(-n2c(C)cc(/C=C3\NC(=O)NC3=O)c2C)c1 ?
NPC1 prom act: 20.0%; Rab9 prom act: 24.5%; ELG1 genotox: inconclusive; FLuc counter: 6.75µM*

Results for O=C(NCC1COc2ccccc2O1)c1cccc(S(=O)(=O)N2CCOCC2)c1 (configuration not stated) ?
NPC1 prom act: 0.6%; Rab9 prom act: -1.2%; ELG1 genotox: -0.5%

How did CCOC(=O)c1cccc(NC(=O)c2cnccn2)c1 do in these assays?
NPC1 prom act: 2.82µM*; Rab9 prom act: inconclusive; ELG1 genotox: inconclusive; SMN2 splice up: inconclusive; FLuc counter: -15.6%

Results for C/C(=N\NC(=O)c1cccc(N/N=C(\C)c2ccncc2)c1)c1ccncc1 ?
NPC1 prom act: 5.9%; Rab9 prom act: 18.8%; ELG1 genotox: -4.7%; SMN2 splice up: 9.0%; FLuc counter: inconclusive

Results for COc1cc(CC(=O)NC2CCCc3ccccc32)cc(OC)c1OC (configuration not stated) ?
NPC1 prom act: -2.5%; Rab9 prom act: -0.5%; ELG1 genotox: -8.9%; FLuc counter: 1.0%

How did O=C(Nc1ccccc1)Nc1cccc2ccccc12 do in these assays?
NPC1 prom act: 11.2%; Rab9 prom act: 19.1%; ELG1 genotox: -0.3%; FLuc counter: inconclusive

What do the screens show for `COc1cc(CO)ccc1OCc1ccc(Cl)nc1`?
NPC1 prom act: 2.51µM*; Rab9 prom act: 3.16µM*; ELG1 genotox: 16.4µM*; FLuc counter: 12µM*

Results for COc1ccc(-c2ccc(SCC(=O)c3ccc(F)cc3)nn2)cc1OC ?
NPC1 prom act: -6.8%; Rab9 prom act: 0.2%; ELG1 genotox: -4.6%; SMN2 splice up: -17.5%; FLuc counter: 13.5µM*

How did O=C1N=C(N2CCCCC2)S/C1=C\c1cn[nH]c1-c1ccccc1 do in these assays?
NPC1 prom act: 21.0%; Rab9 prom act: 14.6%; ELG1 genotox: -0.7%; SMN2 splice up: inconclusive; FLuc counter: 7.57µM*

What do the screens show for `Cc1ccc(C(=O)Nc2ncc(C)s2)s1`?
NPC1 prom act: 0.447µM*; Rab9 prom act: inconclusive; ELG1 genotox: inconclusive; FLuc counter: 0.849µM*

How did O=C(Cc1cccs1)Nc1ccc(-c2nnc(-c3ccco3)o2)cc1 do in these assays?
NPC1 prom act: 25.7%; Rab9 prom act: inconclusive; ELG1 genotox: inconclusive; SMN2 splice up: 14.4%; FLuc counter: 3.2%

How did CCOc1ccc(C(=O)N(CN2CCCC2=O)c2ccccc2)cc1 do in these assays?
NPC1 prom act: -2.1%; Rab9 prom act: 4.2%; ELG1 genotox: -7.4%; SMN2 splice up: -22.7%; FLuc counter: -23.2%

How did C/C(=N\N=c1/sc2ccccc2n1C)c1ccccn1 do in these assays?
NPC1 prom act: inconclusive; Rab9 prom act: inconclusive; ELG1 genotox: inconclusive; SMN2 splice up: inconclusive; FLuc counter: 16.9µM*

Results for NC(=O)C1CCN(C(=O)CSc2nc3ccccc3[nH]2)CC1 ?
NPC1 prom act: 1.4%; Rab9 prom act: 2.5%; ELG1 genotox: 0.2%; SMN2 splice up: 1.1%; FLuc counter: 6.3%

Results for CC1CCN(C(=O)CSc2nc3ccccc3[nH]2)CC1 ?
NPC1 prom act: 2.51µM*; Rab9 prom act: 3.16µM*; ELG1 genotox: inconclusive; SMN2 splice up: 15.8µM*; FLuc counter: 23.9µM*
